From PubChem BioAssay AID1159580 (chemical genetic matrix, 2015)
Values joined by “and” are separate entries in the source; they are usually repeats but may differ in a detail not shown here. Equal values may be shown once. Among all 5,500 compounds or so, about 2,000 (36%) were called active. Inconclusive results (about 18%) are left out. No stated cut-off is given here; in the data, active means normalized growth mostly below about 0.91 (no sharp cut-off); inconclusive means no clear call, values can overlap the other calls; inactive means mostly above about 0.92. The list shows a part of the results.

Assay: chemical genetic growth profiling, strain panel (AID 1159580);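 further: tested at 20 µM; growth read once vehicle control cultures reached saturation at 30 °C; 1 = growth at the plate median or of vehicle wells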
Conditions: S. cerevisiae deletion strains, growth OD

Measured: normalized growth

O=C(O[C@@H]1Cc2c(O)cc(O)cc2O[C@@H]1c1cc(O)c(O)c(O)c1)c1cc(O)c(O)c(O)c1
inactive: locus YBR021W, strain FUR4, stronger effect = lower value 1.01 | locus YBR171W, strain sec66, stronger effect = lower value 0.976 | locus YCL016C, strain dcc1, stronger effect = lower value 0.934 | locus YCL069W, strain vba3, stronger effect = lower value 0.94 | locus YCR088W, strain abp1, stronger effect = lower value 1.01 | locus YDL005C, strain med2, stronger effect = lower value 0.994 | locus YDL040C, strain nat1, stronger effect = lower value 0.979 | locus YDL185W, strain tfp1, stronger effect = lower value 0.994 | locus YDR001C, strain nth1, stronger effect = lower value 1 | locus YDR101C, strain arx1, stronger effect = lower value 0.966 | locus YDR159W, strain sac3, stronger effect = lower value 1.02 | locus YDR195W, strain ref2 0.905 | locus YDR318W, strain mcm21, stronger effect = lower value 0.951 | locus YDR392W, strain spt3, stronger effect = lower value 0.931 | locus YEL061C, strain CIN8 (second series), stronger effect = lower value 0.982 | locus YER016W, strain bim1, stronger effect = lower value 0.978 | locus YER110C, stronger effect = lower value 1.03 | locus YER155C, strain BEM2 (second series), stronger effect = lower value 0.893 | locus YER155C, strain BEM2, stronger effect = lower value 0.955 | locus YGL078C, strain dbp3, stronger effect = lower value 1.01 | locus YGL167C, strain pmr1, stronger effect = lower value 0.981 | locus YGL227W, strain vid30, stronger effect = lower value 1.02 | locus YGL240W, strain doc1, stronger effect = lower value 0.961 | locus YGR078C, strain PAC10, stronger effect = lower value 0.865 | locus YGR252W, strain gcn5, stronger effect = lower value 0.864 | locus YHR079C, strain IRE1 (second series), stronger effect = lower value 0.999 | locus YHR079C, strain IRE1, stronger effect = lower value 1.03 | locus YHR094C, strain hxt1, stronger effect = lower value 1.01 | locus YIL125W, strain kgd1, stronger effect = lower value 1 | locus YIR030C, strain dcg1, stronger effect = lower value 0.999 | locus YJL092W, strain hpr5, stronger effect = lower value 0.986 | locus YJL115W, strain asf1, stronger effect = lower value 0.988 | locus YJL129C, strain trk1, stronger effect = lower value 1.02 | locus YJL154C, strain vps35, stronger effect = lower value 0.992 | locus YJL168C, strain set2, stronger effect = lower value 0.998 | locus YJR066W, strain TOR1, stronger effect = lower value 0.936 | locus YKL009W, strain mrt4, stronger effect = lower value 1.04 | locus YKL068W, stronger effect = lower value 1 | locus YKL085W, strain MDH1 (second series), stronger effect = lower value 1.01 | locus YKL085W, strain MDH1, stronger effect = lower value 1.01 | locus YKL160W, strain elf1, stronger effect = lower value 0.936 | locus YKR001C, strain vps1, stronger effect = lower value 0.914 | locus YKR026C, strain gcn3, stronger effect = lower value 0.998 | locus YKR091W, strain srl3, stronger effect = lower value 0.996 | locus YLL041C, strain sdh2, stronger effect = lower value 0.962 | locus YLR102C, strain apc9, stronger effect = lower value 1.04 | locus YLR113W, strain HOG1, stronger effect = lower value 1.06 | locus YLR262C, strain YPT6, stronger effect = lower value 0.664 | locus YLR384C, strain iki3, stronger effect = lower value 0.94 | locus YML032C, strain rad52, stronger effect = lower value 1.01 | locus YML120C, strain ndi1, stronger effect = lower value 0.967 | locus YML124C, strain tub3, stronger effect = lower value 1 | locus YMR078C, strain ctf18, stronger effect = lower value 1.01 | locus YMR125W, strain sto1, stronger effect = lower value 1.07 | locus YMR129W, stronger effect = lower value 0.973 | locus YNL183C, strain NPR1, stronger effect = lower value 0.968 | locus YNL248C, strain rpa49, stronger effect = lower value 0.952 | locus YNL250W, strain rad50, stronger effect = lower value 1.02 | locus YNL271C, strain bni1, stronger effect = lower value 1 | locus YNL298W, strain CLA4, stronger effect = lower value 1 | locus YNL307C, strain MCK1, stronger effect = lower value 0.99 | locus YNL322C, strain KRE1 (second series), stronger effect = lower value 1.04 | locus YNR049C, strain mso1, stronger effect = lower value 0.986 | locus YOL012C, strain htz1 0.219 | locus YOL147C, strain pex11, stronger effect = lower value 0.97 | locus YOR136W, strain idh2, stronger effect = lower value 0.966 | locus YOR144C, strain elg1, stronger effect = lower value 0.971 | locus YOR231W, strain MKK1, stronger effect = lower value 1.02 | locus YOR290C, strain snf2, stronger effect = lower value 0.894 | locus YOR316C, strain cot1, stronger effect = lower value 1.02 | locus YPL078C, strain atp4, stronger effect = lower value 0.947 | locus YPL240C, strain hsp82, stronger effect = lower value 0.98 | locus YPL256C, strain CLN2, stronger effect = lower value 1.05 | locus YPR119W, strain clb2, stronger effect = lower value 1.02 | locus YPR141C, strain kar3, stronger effect = lower value 0.995 | locus YPR163C, strain tif3, stronger effect = lower value 1.01 | locus YPR167C, strain met16, stronger effect = lower value 0.951
active: locus YAL021C, strain ccr4, stronger effect = lower value 0.284 | locus YAL026C, strain drs2, stronger effect = lower value 0.781 | locus YAL030W, strain snc1, stronger effect = lower value 0.874 | locus YBL061C, strain skt5, stronger effect = lower value 0.77 | locus YBR009C, strain hhf1, stronger effect = lower value 0.823 | locus YBR023C, strain chs3, stronger effect = lower value 0.746 | locus YBR229C, strain ROT2, stronger effect = lower value 0.889 | locus YBR231C, strain swc5, stronger effect = lower value 0.688 | locus YBR279W, strain paf1, stronger effect = lower value 0.821 | locus YCL011C, strain gbp2, stronger effect = lower value 0.855 | locus YCL029C, strain bik1, stronger effect = lower value 0.866 | locus YCL061C, strain MRC1, stronger effect = lower value 0.913 | locus YDL035C, strain GPR1, stronger effect = lower value 0.333 | locus YDL074C, strain BRE1, stronger effect = lower value 0.576 | locus YDL101C, strain DUN1, stronger effect = lower value 0.385 | locus YDL192W, strain arf1, stronger effect = lower value 0.872 | locus YDR069C, strain doa4, stronger effect = lower value 0.413 | locus YDR137W, strain rgp1, stronger effect = lower value 0.839 | locus YDR162C, strain NBP2, stronger effect = lower value 0.14 | locus YDR297W, strain sur2, stronger effect = lower value 0.832 | locus YDR334W, strain swr1, stronger effect = lower value 0.837 | locus YDR335W, strain msn5, stronger effect = lower value 0.879 | locus YDR388W, stronger effect = lower value 0.929 | locus YDR502C, strain sam2, stronger effect = lower value 0.855 | locus YEL003W, strain gim4, stronger effect = lower value 0.85 | locus YEL037C, strain rad23, stronger effect = lower value 0.905 | locus YER015W, strain faa2, stronger effect = lower value 0.682 | locus YER111C, strain swi4, stronger effect = lower value 0.845 | locus YER167W, strain BCK2, stronger effect = lower value 0.801 | locus YFR010W, strain ubp6, stronger effect = lower value 0.865 | locus YGL086W, strain mad1, stronger effect = lower value 0.776 | locus YGL173C, strain kem1, stronger effect = lower value 0.567 | locus YGL248W, strain PDE1, stronger effect = lower value 0.536 | locus YGL253W, strain hxk2, stronger effect = lower value 0.794 | locus YGR135W, strain pre9, stronger effect = lower value 0.861 | locus YHR013C, strain ard1, stronger effect = lower value 0.663 | locus YHR027C, strain rpn1, stronger effect = lower value 0.52 | locus YHR129C, strain ARP1, stronger effect = lower value 0.586 | locus YHR142W, strain chs7, stronger effect = lower value 0.749 | locus YHR200W, strain rpn10, stronger effect = lower value 0.855 | locus YIL066C, strain RNR3, stronger effect = lower value 0.176 | locus YIL073C, strain SPO22, stronger effect = lower value 0.226 | locus YJL095W, strain BCK1 (second series), stronger effect = lower value 0.882 | locus YJL134W, strain LCB3, stronger effect = lower value 0.914 | locus YJL164C, strain tpk1, stronger effect = lower value 0.808 | locus YJL166W, strain qcr8, stronger effect = lower value 0.744 | locus YJL187C, strain SWE1 (second series), stronger effect = lower value 0.29 | locus YJL187C, strain SWE1, stronger effect = lower value 0.837 | locus YJR043C, strain POL32, stronger effect = lower value 0.317 | locus YJR075W, strain HOC1, stronger effect = lower value 0.704 | locus YKL190W, strain CNB1, stronger effect = lower value 0.26 | locus YLL001W, strain dnm1, stronger effect = lower value 0.897 | locus YLL026W, stronger effect = lower value 0.899 | locus YLR027C, strain aat2, stronger effect = lower value 0.829 | locus YLR039C, strain RIC1, stronger effect = lower value 0.331 | locus YLR058C, strain SHM2, stronger effect = lower value 0.373 | locus YLR221C, strain rsa3, stronger effect = lower value 0.87 | locus YLR258W, strain gsy2, stronger effect = lower value 0.898 | locus YLR262C, strain YPT6 (second series), stronger effect = lower value 0.835 | locus YLR268W, strain sec22, stronger effect = lower value 0.832 | locus YLR320W, strain mms22, stronger effect = lower value 0.877 | locus YLR330W, strain CHS5, stronger effect = lower value 0.776 | locus YLR342W, strain FKS1 (second series), stronger effect = lower value 0.297 | locus YLR342W, strain FKS1, stronger effect = lower value 0.649 | locus YLR357W, strain rsc2, stronger effect = lower value 0.704 | locus YLR370C, strain arc18, stronger effect = lower value 0.89 | locus YLR371W, strain rom2, stronger effect = lower value 0.677 | locus YLR418C, strain cdc73, stronger effect = lower value 0.625 | locus YML016C, strain PPZ1, stronger effect = lower value 0.114 | locus YMR058W, strain fet3, stronger effect = lower value 0.174 | locus YMR205C, strain PFK2, stronger effect = lower value 0.821 | locus YMR223W, strain ubp8, stronger effect = lower value 0.887 | locus YMR231W, strain pep5, stronger effect = lower value 0.496 | locus YMR307W, strain GAS1, stronger effect = lower value 0.429 | locus YNL067W, strain RPL9B, stronger effect = lower value 0.692 | locus YNL071W, strain lat1, stronger effect = lower value 0.878 | locus YNL128W, strain TEP1, stronger effect = lower value 0.13 | locus YNL153C, strain GIM3, stronger effect = lower value 0.665 | locus YNL209W, strain ssb2, stronger effect = lower value 0.44 | locus YNL233W, strain BNI4, stronger effect = lower value 0.651 | locus YNL322C, strain KRE1, stronger effect = lower value 0.26 | locus YNR052C, strain pop2, stronger effect = lower value 0.861 | locus YOL006C, strain TOP1, stronger effect = lower value 0.324 | locus YOR001W, strain rrp6, stronger effect = lower value 0.875 | locus YOR061W, strain CKA2, stronger effect = lower value 0.484 | locus YOR069W, strain VPS5, stronger effect = lower value 0.526 | locus YOR070C, strain gyp1, stronger effect = lower value 0.767 | locus YOR080W, strain dia2, stronger effect = lower value 0.754 | locus YOR083W, strain WHI5, stronger effect = lower value 0.882 | locus YOR106W, strain vam3, stronger effect = lower value 0.316 | locus YOR184W, strain ser1, stronger effect = lower value 0.808 | locus YOR265W, strain rbl2, stronger effect = lower value 0.912 | locus YOR270C, strain vph1, stronger effect = lower value 0.499 | locus YPL051W, strain arl3, stronger effect = lower value 0.539 | locus YPL055C, strain LGE1, stronger effect = lower value 0.249 | locus YPL106C, strain sse1, stronger effect = lower value 0.762 | locus YPL241C, strain CIN2, stronger effect = lower value 0.741 | strain wtn01, stronger effect = lower value 0.832
0.148 (active) and 1.01 (inactive): locus YJL095W, strain BCK1, stronger effect = lower value
0.798 (active) and 1.02 (inactive): locus YHR030C, strain SLT2, stronger effect = lower value
